Reference: PubChem BioAssay AID720709 (National Center for Advancing Translational Sciences (NCATS), 2013)
Hit rate of the full screen: of about 360,000 compounds, about 520 (0.14%) were called active. A call without a number means that no potency is given here. Inconclusive results (about 3%) are left out. Calls come from the whole dose curve; as a rule, active = well fitted inhibition curve with a large enough effect; inconclusive = small, poorly fitted or top-dose-only effect; inactive = no such curve, though single readings can be large or run the other way. Many of the other results were omitted from the sample, so actives are more common in it than they were.

What follows are compounds tested against Rap guanine nucleotide exchange factor 3 (Homo sapiens) (UniProt O95398) (assay: qHTS for Antagonist of cAMP-regulated guanine nucleotide exchange factor 3 (EPAC1): primary screen). Conditions: EPAC1 GEF assay, Rap1b-BODIPY-GDP exchange fluorescence; series mostly up to 115 µM.
Excerpt: In multi-cellular eukaryotic organisms, the effects of cAMP are transduced by two ubiquitously-expressed intracellular cAMP receptors, the classic protein kinase A/cAMP-dependent protein kinase (PKA/cAPK) and the more recently discovered exchange protein directly activated by cAMP/cAMP-regulated guanine nucleotide exchange factor (EPAC/cAMP-GEF). Both PKA and EPAC are ubiquitously expressed in all tissues, and an increase in intracellular cAMP levels will lead to the activation of both PKA and EPAC. Therefore, careful dissections of the individual role and relative contribution of EPAC and PKA within the overall cAMP signaling in various model systems are critical for further elucidating the mechanism of cAMP signaling. To date no EPAC-specific antagonists and agonist, as well as isoform-specific agonists have been reported, and developing EPAC-specific pharmacological probes to determine the physiological functions that EPAC play in the overall cAMP-mediated signaling remains a major challenge within the research field. Furthermore, identified regulators of EPAC may lead to new mechanism-based therapeutic strategies specifically targeting the EPAC / cAMP-signaling components as EPAC has been implicated to play important roles in major human pathological conditions such as diabetes, heart disease, and cancer. This qHTS will be used to screen the Molecular Libraries Small Molecule Repository (MLSMR) as a concentration-titration series using the NCGC unique quantitative screening (qHTS) platform to find inhibitors for EPAC1. In addition, this assay will also be used as a counterscreen for the EPAC2 qHTS. This fluorescent based assay is developed and validated for EPAC1 that measures exchange using EPAC effector Rap1 complex with BODIPY-GDP, a GDP analog with a tethered fluorophores. Inhibitors are identified by monitoring the change in fluorescence signal as the exchanged free BODIPY-GDP has a reduced fluorescence compared to Rap1-bound BODIPY-GDP. Decrease in signal (inhibition) is the desired outcome for the EPAC1 antagonist while no activity in this assay is desired for the EPAC2 antagonist counterscreen. de Rooij, J., Zwartkruis, F. J., Verheijen, M. H., Cool, R. H., Nijman, S. M., Wittinghofer, A., and Bos, J.L. (1998) Nature 396, 474-477 [2] Kawasaki, H., Springett, G. M., Mochizuki, N., Toki, S., Nakaya, M., Matsuda, M., Housman, D. E., and Graybiel, A. M. (1998) Science 282, 2275-2279 NIH Chemical Genomics Center [NCGC] NIH Molecular Libraries Probe Centers Network [MLPCN] MLPCN Grant: NS066510 Assay Submitter (PI): Xiaodong Cheng, The University of Texas, Medical Branch
Briefly, three uL of reagents (100 nM EPAC1, 250 nM RAP1B-BODIPY-GDP, 50 uM GDP) were dispensed into a 1536-well Greiner black solid-bottom medium binding assay plate. Controls and test compounds (23 nL) were transferred to the plate via a Kalypsys pin tool equipped with a 1536-pin array. The plates were centrifuged at 1,000 rpm for 15 seconds followed by 5 minute incubation at room temperature. The assay plates were read at 5 minute intervals for 30 minutes in the ViewLux plate reader using 480nm excitation and 540nm emission filters. The results were normalized to the […] positive control ATA and DMSO.
Note: nearly all actives have a fitted effect of over 50% in size.
Potency is the fitted concentration of half-maximal effect.

Rap guanine nucleotide exchange factor 3 (Homo sapiens), sequence (O95398 whole entry, looked up): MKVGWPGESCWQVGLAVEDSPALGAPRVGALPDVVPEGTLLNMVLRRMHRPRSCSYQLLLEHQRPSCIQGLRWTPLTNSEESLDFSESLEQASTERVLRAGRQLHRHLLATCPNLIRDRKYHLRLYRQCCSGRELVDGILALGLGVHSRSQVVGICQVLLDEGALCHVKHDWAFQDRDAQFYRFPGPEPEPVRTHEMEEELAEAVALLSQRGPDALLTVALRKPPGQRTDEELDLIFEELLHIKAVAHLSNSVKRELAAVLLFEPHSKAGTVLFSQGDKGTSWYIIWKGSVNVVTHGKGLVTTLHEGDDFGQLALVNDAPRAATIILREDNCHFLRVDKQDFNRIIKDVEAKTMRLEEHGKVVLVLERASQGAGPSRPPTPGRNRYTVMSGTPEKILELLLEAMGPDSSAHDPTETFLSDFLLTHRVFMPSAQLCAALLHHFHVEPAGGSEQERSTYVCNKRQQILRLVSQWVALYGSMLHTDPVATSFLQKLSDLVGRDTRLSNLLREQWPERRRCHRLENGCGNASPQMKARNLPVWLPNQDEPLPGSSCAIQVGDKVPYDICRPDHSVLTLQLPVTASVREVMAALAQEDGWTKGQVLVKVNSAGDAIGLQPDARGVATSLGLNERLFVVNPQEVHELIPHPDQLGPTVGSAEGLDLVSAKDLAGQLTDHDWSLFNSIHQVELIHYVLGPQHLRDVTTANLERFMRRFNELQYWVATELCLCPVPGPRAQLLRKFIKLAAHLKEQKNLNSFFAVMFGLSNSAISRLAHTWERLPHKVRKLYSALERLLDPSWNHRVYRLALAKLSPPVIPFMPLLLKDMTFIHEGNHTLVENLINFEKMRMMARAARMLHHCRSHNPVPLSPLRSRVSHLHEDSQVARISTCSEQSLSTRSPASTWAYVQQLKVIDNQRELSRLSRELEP

Structure (SMILES) | Potency
CN1OC[C@@H]2CN(S(=O)(=O)c3cccc4ccccc34)[C@H](c3ccc(N4CCCCC4)cc3)C[C@@H]21 | inactive
CC1=C(C(=O)N(C(C)C)C(C)C)CC(CC(=O)NCCCCc2ccccc2)C(=O)N1CCC1=CCCCC1 (configuration not stated) | inactive
C#CCOCCOCCOCCNc1nc(N2CCN(C(=O)C([C@@H](C)O)n3cc([C@@H](N)CCCCN)nn3)CC2)nc(N2CCN(C(=O)[C@H](CCCCN)n3cc(CN)nn3)CC2)n1 (some centres not stated) | inactive
CN(Cc1cn(Cc2ccc(C(F)(F)F)cc2)nn1)C1CN(Cc2cn(Cc3ccc(C(F)(F)F)cc3)nn2)S(=O)(=O)C1 (configuration not stated) | inactive
COc1ccc(C2=NN(c3nc4ccccc4s3)C(=O)C2)cc1 | 79.4 µM (active)
COC(=O)C1=CN(c2c(C)cc(C)cc2C)C(N)=C(C#N)C1c1cccc(F)c1 (configuration not stated) | inactive
C#CCOCCOCCOCCNc1nc(N2CCN(C(=O)[C@H](CO)n3cc([C@@H](N)C(C)C)nn3)CC2)nc(N2CCN(C(=O)[C@H](CCC(=O)O)n3cc([C@@H](N)[C@H](C)CC)nn3)CC2)n1 | inactive
CC[C@@H]1CC2=C(C(=O)OC(C)(C)O2)[C@@H](CC)O1 | inactive
CCOC(=O)[C@]12CCC=C1N(Cc1ccccc1)C(=O)[C@H](CC(=O)N1CCCC1)C2 | inactive
C#CCNC(=O)C[C@@H]1C[C@@]2(C(=O)OCC)CCCC=C2N(Cc2ccco2)C1=O | inactive
C=C1C(=O)[C@]23C[C@H]1CCC2[C@@]1(C)C(C[C@@H]3O)[C@](C)(C(=O)O)CC[C@@H]1O (some centres not stated) | inactive
CCCCCNC(=O)C(c1ccc(OC)cc1)n1c(=O)c(-c2ccccc2)nc2ccccc21 (configuration not stated) | inactive
CC(=O)N1Cc2cc(C(=O)NCc3cccc(F)c3)nc(-c3cccc(C4=CCCCC4)c3)c2[C@H]1CCO | inactive
CCOC(=O)[C@]12CCCC=C1N(Cc1ccc3c(c1)OCO3)C(=O)[C@H](CC(=O)NCc1cccs1)C2 | inactive
O=C(NCc1ccccc1)C(c1ccc(F)cc1)N1CCN(C(=O)C2CCCO2)CC1 (configuration not stated) | inactive
CCc1oc(-c2ccc(OC)cc2)c(C(=O)OCCCCCO)c1C(C)OCCO (configuration not stated) | inactive
COC(=O)[C@]12CCCCC=C1N(Cc1cccc3ccccc13)C(=O)[C@H](CC(=O)N1CCOCC1)C2 | inactive
COCCNC(=O)c1cc2c(Br)ccc(Br)c2nc1N | inactive
CC(C)C[C@@H]1Cc2[nH][nH]c(=O)c2[C@H](CCc2ccccc2)O1 | inactive

Structure (SMILES) | Potency
Cc1ccc(S(=O)(=O)N2[C@@H](Cc3ccccc3)CO[C@H]2CC(=O)OCc2ccccc2)cc1 | inactive
CN(C)C1CN(Cc2cn(Cc3ccccc3)nn2)S(=O)(=O)C1 (configuration not stated) | inactive
CC(C)(O)C1=C[N+](=O)CC=C1 | inactive
O=C(Nc1ccc2c(c1)OCCO2)C1c2ccccc2OCC(=O)N1Cc1ccccn1 (configuration not stated) | inactive
CCCCNC(=O)C[C@@H]1C[C@@]2(C(=O)OCC)CCC=C2N(Cc2ccco2)C1=O | inactive
CCCCCn1nnnc1C1c2ccccc2C(=O)N1Cc1ccco1 (configuration not stated) | inactive
CC(C)C[C@@H]1COc2cc(N3CCC[C@@H]3CO)ccc2S(=O)(=O)N1 | inactive
CCOC(=O)C1C(C)C(C(C)(C)C)N(S(=O)(=O)c2ccc(C)cc2)C1c1ccccc1 (configuration not stated) | inactive
COc1ccc(C(c2nnnn2C2CCCC2)N2CCN(C/C=C/c3ccccc3)CC2)cc1 (configuration not stated) | inactive
CCOC(=O)[C@]12CCCC=C1N(Cc1ccc3c(c1)OCO3)C(=O)[C@H](CC(=O)N1CCN(C(=O)c3ccco3)CC1)C2 | inactive
Cc1ccc(S(=O)(=O)N[C@H]2CCC[C@@H]2O)cc1 | inactive
Fc1cccc(Cc2c(-c3ccc(Cl)cc3)nc3ccc(Cl)cn23)c1 | inactive
CCCCCNC(=O)C1C(=O)Nc2ccccc2C(=O)N1C(C)(C)C (configuration not stated) | inactive
CC(C)c1ccc2c(c1)c(SC(C)(C)C)c(CC(C)(C)C(=O)O)n2Cc1ccc(Cl)cc1 | 25.1 µM (active)
CCNC(=O)c1cc2c(c(-c3cccc(-c4cncnc4)c3)n1)[C@H](CCO)N(C(C)=O)C2 | inactive
CCc1c(-c2ccc(F)cc2)ncn1Cc1cccc(-c2ccccc2)c1 | inactive
CCOc1ccc(CCN2C(=O)C(=O)N([C@@H](Cc3ccc(O)cc3)CN3CCC[C@H]3CN3C(=O)C(=O)NC[C@@H]3CC(C)C)C[C@@H]2Cc2ccccc2)cc1 | inactive
CCOC(=O)[C@]12CCCC=C1N(CCC1=CCCCC1)C(=O)[C@H](CC(=O)N1CCCCC1)C2 | inactive
